39 compounds from the supplement of paper PMC11624193, “Coupling cellular drug-target engagement to downstream pharmacology with CeTEAM” (Nature Communications, 2024) can be followed below.

“And” between values parts separate entries of the source, which are not always exact repeats. Equal entries are not always repeated. Structures can show the parent of a compound that is named as a salt.

The target in the experiment is PARP1 L713F-nLuc biosensor (HCT116) (UniProt P09874). Briefly: PARP1 L713F-nLuc/akaLuc ratio relative to DMSO control (biosensor stabilization) (fold change); higher = more PARP1 biosensor stabilization (target engagement / stabilizer), active = hit call of the paper. To be noted: stock concentration (mM; final µM = stock mM x 1): 10; 24 h.
Sequence of PARP1 L713F-nLuc biosensor (HCT116) (P09874 whole entry L713F, looked up): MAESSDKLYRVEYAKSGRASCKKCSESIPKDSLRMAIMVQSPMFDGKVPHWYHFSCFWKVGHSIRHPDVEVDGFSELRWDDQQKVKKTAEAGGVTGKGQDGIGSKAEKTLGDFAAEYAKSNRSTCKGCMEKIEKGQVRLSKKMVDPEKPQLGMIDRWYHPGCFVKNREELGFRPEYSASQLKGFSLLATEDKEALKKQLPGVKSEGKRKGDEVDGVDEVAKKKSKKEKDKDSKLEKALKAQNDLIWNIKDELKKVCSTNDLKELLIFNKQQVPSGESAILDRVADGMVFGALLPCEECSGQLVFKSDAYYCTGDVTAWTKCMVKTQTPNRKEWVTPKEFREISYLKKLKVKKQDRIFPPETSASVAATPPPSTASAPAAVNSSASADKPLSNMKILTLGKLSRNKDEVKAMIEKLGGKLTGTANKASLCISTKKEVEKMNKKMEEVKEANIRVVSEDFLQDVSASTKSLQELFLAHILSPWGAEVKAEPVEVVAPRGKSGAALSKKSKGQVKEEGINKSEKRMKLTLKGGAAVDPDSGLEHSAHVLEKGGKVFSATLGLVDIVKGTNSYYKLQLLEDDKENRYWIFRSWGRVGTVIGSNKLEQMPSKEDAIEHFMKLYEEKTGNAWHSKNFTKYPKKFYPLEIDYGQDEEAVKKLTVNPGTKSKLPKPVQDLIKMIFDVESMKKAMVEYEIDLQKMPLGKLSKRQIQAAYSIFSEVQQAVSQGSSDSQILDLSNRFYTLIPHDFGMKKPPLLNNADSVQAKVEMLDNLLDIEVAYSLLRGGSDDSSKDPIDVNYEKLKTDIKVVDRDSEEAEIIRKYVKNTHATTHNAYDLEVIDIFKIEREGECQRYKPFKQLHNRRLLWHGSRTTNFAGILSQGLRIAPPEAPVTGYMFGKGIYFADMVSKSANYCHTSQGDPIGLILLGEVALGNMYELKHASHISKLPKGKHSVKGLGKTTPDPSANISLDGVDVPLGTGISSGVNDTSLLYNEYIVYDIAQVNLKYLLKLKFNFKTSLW
`COc1cc(/C=C/C(=O)O[C@H]2CC[C@]34C[C@]35CC[C@]3(C)[C@@H]([C@H](C)CCC=C(C)C)CC[C@@]3(C)[C@@H]5CC[C@H]4C2(C)C)ccc1O` [γ-Oryzanol]: the “PARP1 L713F-nLuc/akaLuc ratio” value was 1.11 (inactive).

Take `O=C(Nc1ccccc1-c1cn2c(CN3CCNCC3)csc2n1)c1cnc2ccccc2n1`: the “PARP1 L713F-nLuc/akaLuc ratio” value was 1 (inactive).

Take `c1cc(SSc2ccns2)sn1`: the “PARP1 L713F-nLuc/akaLuc ratio” value is 1.1 (inactive).

On to `Cc1cc(Nc2cc(N3CCN(C)CC3)nc(Nc3ccc([N+](=O)[O-])cc3)n2)n[nH]1`, for which the “PARP1 L713F-nLuc/akaLuc ratio” value is 1.52 (inactive).

For the compound `NC(=O)[C@H](CCCN=C(N)CCl)NC(=O)c1ccccc1` [Cl-amidine (hydrochloride)], the “PARP1 L713F-nLuc/akaLuc ratio” value is 0.914 (inactive).

For `NC(=O)c1cccc(N)c1` [3-Aminobenzamide], the “PARP1 L713F-nLuc/akaLuc ratio” value was 0.995 (inactive).

On to `O=C(Nc1ccc(Cl)cc1)c1cc2ccccc2cc1OP(=O)(O)O`, for which the “PARP1 L713F-nLuc/akaLuc ratio” value was 1.35 (inactive).

Consider `CCCc1cc(C)[nH]c(=O)c1CNC(=O)c1cc(-c2ccnc(N3CCN(C)CC3)c2)cc2c1cnn2C(C)C`, for which the “PARP1 L713F-nLuc/akaLuc ratio” value is 2.54 (inactive).

`CS(=O)(=O)c1ccc(-c2cnc(N)c(C(=O)Nc3ccccc3)n2)cc1`: the “PARP1 L713F-nLuc/akaLuc ratio” value is 1.46 (inactive).

As to `O=c1sn(-c2cccc3ccccc23)c(=O)n1Cc1ccccc1` [Tideglusib], the “PARP1 L713F-nLuc/akaLuc ratio” value was 1.22 (inactive).

On to `O=c1[nH]ccc2c(O)cccc12` [1,5-Isoquinolinediol], for which the “PARP1 L713F-nLuc/akaLuc ratio” value is 2.7 (active).

For `CCc1cncnc1N1CCN(Cc2nc3ccc(C(F)(F)F)cc3[nH]2)CC1`, the “PARP1 L713F-nLuc/akaLuc ratio” value is 0.681 (inactive).

As to `Clc1ccc(-c2csc(NN=C3CCCC3)n2)cc1`, the “PARP1 L713F-nLuc/akaLuc ratio” value was 0.775 (inactive).

For the compound `Cn1ncc(Cl)c1-c1cc(C(=O)N[C@H](CN)Cc2cccc(F)c2)sc1Cl` [Afuresertib (hydrochloride)], the “PARP1 L713F-nLuc/akaLuc ratio” value is 0.764 (inactive).

Turning to `CCCCCCCCCCCCC/C=C/[C@@H](O)[C@H](CO)NC(=O)CCCCCCC` [C8-Ceramide], the “PARP1 L713F-nLuc/akaLuc ratio” value is 0.658 (inactive).

Regarding `O=c1[nH]cc(F)c(=O)[nH]1` [Fluorouracil (5-Fluoracil, 5-FU)], the “PARP1 L713F-nLuc/akaLuc ratio” value is 0.702 (inactive).

Regarding `CCOC(=O)CCNc1cc(N2CCc3ccccc3CC2)nc(-c2ccccn2)n1` [GSK-J4 (hydrochloride)], the “PARP1 L713F-nLuc/akaLuc ratio” value was 1.45 (inactive).

`CCCCCC1CC1CC1CC1CCCCCCCC(=O)O` (centres undefined): the “PARP1 L713F-nLuc/akaLuc ratio” value is 1.14 (inactive).

Regarding `C[C@]1(O)C[C@@H](c2nc(-c3ccc4ccc(-c5ccccc5)nc4c3)c3c(N)nccn32)C1` [Linsitinib (OSI-906)], the “PARP1 L713F-nLuc/akaLuc ratio” value is 0.715 (inactive).

As to `N#Cc1c(Oc2ccc(F)c(NC(=O)Cc3cccc(C(F)(F)F)c3)c2)ccc2nc(NC(=O)C3CC3)sc12`, the “PARP1 L713F-nLuc/akaLuc ratio” value was 0.538 (inactive).

Regarding `CS(=O)(=O)NCCC1CCN(c2ncnc3cc(C(N)=O)sc23)CC1`, the “PARP1 L713F-nLuc/akaLuc ratio” value was 0.762 (inactive).

Consider `O=C1CN2Cc3c(ccc(Cl)c3Cl)N=C2N1` [Anagrelide HCl], for which the “PARP1 L713F-nLuc/akaLuc ratio” value was 0.856 (inactive).

Regarding `CCOC(=O)NCCCC(=O)NCCc1ccccc1` [Santacruzamate A], the “PARP1 L713F-nLuc/akaLuc ratio” value was 0.97 (inactive).

With `CC1(N)CCN(c2cccnc2NC(=O)c2nc(-c3ncccc3C(F)(F)F)cnc2N)CC1` [Darovasertib], the “PARP1 L713F-nLuc/akaLuc ratio” value was 0.6 (inactive).

For `NC(=O)/C(=C/n1cnc(-c2cc(C(F)(F)F)cc(C(F)(F)F)c2)n1)c1cncnc1` [Eltanexor (KPT-8602)], the “PARP1 L713F-nLuc/akaLuc ratio” value was 0.767 (inactive).

As for `CCCCC[C@H](O)CC(=O)CCc1ccc(O)c(OC)c1` [[6]-Gingerol], the “PARP1 L713F-nLuc/akaLuc ratio” value is 1.5 (inactive).

Turning to `O=C(c1cc(Cc2n[nH]c(=O)c3ccccc23)ccc1F)N1CC(CNC2CC2)C1` [Venadaparib], the “PARP1 L713F-nLuc/akaLuc ratio” value was 5.9 (active).

With `CCCC(CCC)C(=O)O` [Valproic acid], the “PARP1 L713F-nLuc/akaLuc ratio” value was 1.52 (inactive).

As for `N#CC1(c2ccc(NC(=O)c3cccnc3NCc3ccncc3)cc2)CCCC1`, the “PARP1 L713F-nLuc/akaLuc ratio” value is 0.967 (inactive).

Consider `COC(=O)/C=C/c1ccccc1` [Methyl cinnamate], for which the “PARP1 L713F-nLuc/akaLuc ratio” value is 1.29 (inactive).

`C/C=C(/C)C(=O)O[C@H]1Cc2cc3ccc(=O)oc3cc2OC1(C)C` [Decursinol angelate]: the “PARP1 L713F-nLuc/akaLuc ratio” value is 0.885 (inactive).

As to `Cc1cnc(Nc2ccc(OCCN3CCCC3)cc2)nc1Nc1cccc(S(=O)(=O)NC(C)(C)C)c1`, the “PARP1 L713F-nLuc/akaLuc ratio” value is 0.333 (active).

As for `Cc1cc(Nc2cc(N3CCN(C)CC3)nc(/C=C/c3ccccc3)n2)n[nH]1`, the “PARP1 L713F-nLuc/akaLuc ratio” value was 1.27 (inactive).

As for `O=C(O)CNC(=O)c1nc(Cl)c2ccccc2c1O`, the “PARP1 L713F-nLuc/akaLuc ratio” value is 0.618 (inactive).

On to `CCCOc1ccn2c(C(C)=O)cc(-c3ccccc3S(C)(=O)=O)c2c1`, for which the “PARP1 L713F-nLuc/akaLuc ratio” value was 0.733 (inactive).

For `Nc1ncn([C@H]2C[C@H](O)[C@@H](CO)O2)c(=O)n1` [Decitabine], the “PARP1 L713F-nLuc/akaLuc ratio” value was 3.01 (active).

Consider `CCN(c1cc(C#CCN2CCOCC2)cc(C(=O)NCc2c(C)cc(C)[nH]c2=O)c1C)[C@H]1CC[C@H](N(C)CCOC)CC1`, for which the “PARP1 L713F-nLuc/akaLuc ratio” value is 1.57 (inactive) and 1.94 (inactive).

For `NC(=O)N1CCC(CC(=O)N2CCC([C@H]3c4ncc(Br)cc4CCc4cc(Cl)cc(Br)c43)CC2)CC1` [Lonafarnib], the “PARP1 L713F-nLuc/akaLuc ratio” value was 1.59 (inactive).

As for `NC(=O)c1cc(F)cc2c1C(=O)N(C1CCN(C3CCC(F)(F)CC3)CC1)C2`, the “PARP1 L713F-nLuc/akaLuc ratio” value was 6 (active).
